Measurements reported in PubChem BioAssay (NCI).
The panel holds about 83,000 compounds, 20% with a hit somewhere; the sample as a whole holds those more often.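 Growth was measured after 48 h exposure to one concentration of compound in 96-well plates. Values under 10 count as active.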 Values without a mark were called inactive. Calls of active or inactive are those of the source.

Experiments:
Assay in all cases: NCI-60 one-dose screen, 48 h (100 = growth as untreated, 0 = no growth, -100 = all killed)
Settings in all cases: 10 µM unless noted
RPMI-8226 leukemia = test system: RPMI-8226 leukemia
OVCAR-8 ovarian = test system: OVCAR-8 ovarian
OVCAR-5 ovarian = test system: OVCAR-5 ovarian
OVCAR-4 ovarian = test system: OVCAR-4 ovarian
SK-OV-3 ovarian = test system: SK-OV-3 ovarian
IGROV1 ovarian = test system: IGROV1 ovarian
OVCAR-3 ovarian = test system: OVCAR-3 ovarian
HS 578T breast = test system: HS 578T breast
NCI/ADR-RES ovarian = test system: NCI/ADR-RES ovarian
T-47D breast = test system: T-47D breast
BT-549 breast = test system: BT-549 breast
MDA-MB-435 melanoma = test system: MDA-MB-435 melanoma
SW-620 colon = test system: SW-620 colon
MCF7 breast = test system: MCF7 breast
HCT-116 colon = test system: HCT-116 colon
HCC-2998 colon = test system: HCC-2998 colon
KM12 colon = test system: KM12 colon

Structure (SMILES) | growth (RPMI-8226 leukemia) | growth (OVCAR-8 ovarian) | growth (OVCAR-5 ovarian) | growth (OVCAR-4 ovarian) | growth (SK-OV-3 ovarian) | growth (IGROV1 ovarian) | growth (OVCAR-3 ovarian) | growth (HS 578T breast) | growth (NCI/ADR-RES ovarian) | growth (T-47D breast) | growth (BT-549 breast) | growth (MDA-MB-435 melanoma) | growth (SW-620 colon) | growth (MCF7 breast) | growth (HCT-116 colon) | growth (HCC-2998 colon) | growth (KM12 colon)
COc1ccc2c(c1)c(-c1ccc(-c3cn(C)c4ccc(OC)cc34)o1)cn2C | 25.5% | 39.4% | 36.8% | -42.3% (active) | 93.4% | 70.2% | 23.2% | -31.2% (active) | 38.7% | -14% (active) | 1.95% (active) | 89.5% | 38% | 65.4% | 68.6% | 30.1% | 22.7%
COc1cc(C(=O)/C=C/c2sc(Cl)nc2Cl)cc(OC)c1OC | -38% (active) | 33.6% | 77.1% | 57.2% | 97.7% | 25.5% | -95.5% (active) | 71.3% | 76.3% | 28.2% | 86.2% | 98.5% | -61% (active) | -68.1% (active) | -54.3% (active) | -58.3% (active) | 28.4%
Cc1cc(N2CCCC2)nc(N(CCCNc2ccnc3cc(Cl)ccc23)Cc2ccccn2)n1 | 28% | 49.2% | 59.6% | 81% | 76.5% | 50.7% | 59.5% | 72.6% | 39.2% | 68.6% | 64.9% | 19.1% | 44.5% | 47.3% | 16.3% | 79.5% | 63.8%
CC1Cc2ccccc2N1NC(=O)c1ccc(Cl)c(S(N)(=O)=O)c1 (stereo unspecified) | 101% | 104% | 105% | 98.7% | 98.4% | 98.6% | 119% | 107% | 101% | 100% | 92.1% | 102% | 105% | 92.2% | 98.2% | 96% | 107%
COc1ccc(C(=S)N2CCN(c3cccc(C)c3)CC2)cc1OC | 80% | 76.6% | 93.4% | 103% | 88.5% | 42.4% | 41.1% | 103% | 5.68% (active) | 76% | 59.1% | 2.58% (active) | 36.5% | 43.4% | 37% | 62.5% | 43.2%
Cc1cc(O)c(C2=NN(c3ccc(S(N)(=O)=O)cc3)C(c3ccccc3O)C2)cc1Cl (stereo unspecified) | 15.4% | 4.04% (active) | -15.1% (active) | 44% | 34.1% | 0.983% (active) | -45.8% (active) | 8.33% (active) | 1.92% (active) | 21.6% | 99.7% | 10% | -0.676% (active) | 7.94% (active) | -92.9% (active) | -75% (active) | -60.4% (active)
COc1ccc(-n2c(N)c(-c3nc4ccccc4[nH]3)cc(C#N)c2=O)cc1 | 92.3% | 69.8% | 99% | 77.5% | 111% | 103% | 107% | 50.1% | 77.8% | 77.8% | 75.1% | 99.3% | 106% | 87.7% | 88.2% | 108% | 99.9%
COc1ccc2c(c1OC)C(=O)O[C@H]2[C@H]1c2c(cc3c(c2OC)OCO3)CCN1C | 107% | 95.8% | 96.2% | 105% | 111% | 102% | 124% | 96.5% | 84.7% | 109% | 98.3% | 54.1% | 92.1% | 93.9% | 92.6% | 96.6% | 95.2%
